# In the supplement of paper PMC11624193, “Coupling cellular drug-target engagement to downstream pharmacology with CeTEAM” (Nature Communications, 2024):
# Structures can show the parent of a compound that is named as a salt. Unmarked numbers belong to inactive results.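 Rule for the calls: active = log2 fold change beyond 2 SD from the library mean after excluding viability outliers; inactive = within 2 SD.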
# Target: PARP1 L713F-nLuc biosensor (HCT116) (UniProt P09874)
# Test: PARP1 L713F-nLuc/akaLuc ratio relative to DMSO control (biosensor stabilization) (fold change); higher = more PARP1 biosensor stabilization (target engagement / stabilizer), active = hit call of the paper
# Details: stock concentration (mM; final µM = stock mM x 1): 10; 24 h
# PARP1 L713F-nLuc biosensor (HCT116), sequence (P09874 whole entry L713F, looked up): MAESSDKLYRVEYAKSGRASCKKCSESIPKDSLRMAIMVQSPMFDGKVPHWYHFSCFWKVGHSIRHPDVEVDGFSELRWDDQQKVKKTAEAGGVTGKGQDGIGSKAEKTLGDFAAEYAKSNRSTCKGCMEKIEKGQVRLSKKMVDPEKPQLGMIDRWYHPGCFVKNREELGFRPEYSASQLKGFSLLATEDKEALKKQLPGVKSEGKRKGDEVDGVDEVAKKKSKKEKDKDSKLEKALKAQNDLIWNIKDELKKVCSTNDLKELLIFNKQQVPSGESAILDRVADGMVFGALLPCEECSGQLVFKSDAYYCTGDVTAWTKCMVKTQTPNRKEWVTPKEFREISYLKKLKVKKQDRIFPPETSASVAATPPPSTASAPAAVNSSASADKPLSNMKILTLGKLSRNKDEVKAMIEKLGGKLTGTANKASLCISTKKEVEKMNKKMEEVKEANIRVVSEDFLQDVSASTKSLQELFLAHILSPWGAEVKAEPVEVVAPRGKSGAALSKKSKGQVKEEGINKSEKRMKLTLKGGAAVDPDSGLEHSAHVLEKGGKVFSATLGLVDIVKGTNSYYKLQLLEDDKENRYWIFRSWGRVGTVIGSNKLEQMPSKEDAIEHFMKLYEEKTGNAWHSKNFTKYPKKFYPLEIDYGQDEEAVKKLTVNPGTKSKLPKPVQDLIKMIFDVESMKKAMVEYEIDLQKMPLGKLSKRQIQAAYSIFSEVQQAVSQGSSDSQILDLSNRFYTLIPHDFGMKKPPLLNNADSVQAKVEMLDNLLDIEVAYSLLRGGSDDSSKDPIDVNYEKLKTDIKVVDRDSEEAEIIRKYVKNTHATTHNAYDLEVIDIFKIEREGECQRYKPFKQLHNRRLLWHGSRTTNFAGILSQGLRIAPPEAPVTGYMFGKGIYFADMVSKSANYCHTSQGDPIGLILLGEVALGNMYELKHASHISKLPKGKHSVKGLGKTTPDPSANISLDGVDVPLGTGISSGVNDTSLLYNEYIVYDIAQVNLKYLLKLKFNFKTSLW
row,SMILES,PARP1 L713F-nLuc/akaLuc ratio
1,O=C(O)C1=CC(=C(c2ccc(O)c(C(=O)O)c2)c2ccc(O)c(C(=O)O)c2)C=CC1=O [Aurintricarboxylic acid],0.68
2,CS(=O)(=O)c1ccc(-c2cnc(NCc3ccco3)n3cnnc23)cc1,0.722
3,Cc1cc2c(F)c(Oc3ncnn4cc(OC[C@@H](C)O)c(C)c34)ccc2[nH]1,0.898
4,CN1CCN(c2ccc3nc(-c4ccc5nc(-c6cccc(OCCCC(=O)NCCCN=[N+]=[N-])c6)[nH]c5c4)[nH]c3c2)CC1 [Targapremir-210],1.46
5,Cc1cc(C)c(CNC(=O)c2cc(-c3ccc(N4CCN(C)CC4)nc3)cc3c2c(C)cn3C(C)C)c(=O)[nH]1,1.47
6,O=C(CNC(=O)[C@H](COP(=O)(O)O)NC(=O)CCc1c[nH]c2ccccc12)NCCCCc1ccccc1,1.08
7,CC[C@H](C)n1cc(C)c2c(C(=O)NCc3c(C)cc(C)[nH]c3=O)cc(-c3ccc(N4CCNCC4)nc3)cc21,1.03
8,Nc1c(S(=O)(=O)c2ccccc2)c2nc3ccccc3nc2n1-c1ccc(F)cc1,1.04
9,CCS(=O)(=O)N1CC(CC#N)(n2cc(-c3ncnc4[nH]ccc34)cn2)C1,0.444
10,CC(C)n1cnc2c(NCCc3ccc(O)cc3)nc(-c3csc4ccccc34)nc21 [StemRegenin 1 (SR1)],0.788
11,CNC(=O)c1ccc2cc([C@@]3(O)CCn4cncc43)ccc2c1 [TAK-700 (Orteronel)],0.776
12,CCCCCC1CC1CC1CC1CCCCCCCC(=O)O (stereo unspecified),1.14
13,Nc1ncn([C@@H]2O[C@H](CO)[C@@H](O)[C@H]2O)c(=O)n1 [Azacitidine],4.35 (active)
14,Cc1cc(Nc2nc(N[C@@H](C)c3ccc(F)cc3)c(C#N)cc2F)n[nH]1,13.6 (active)
15,COc1cc(C(=O)Nc2ccccc2-c2cn3c(CN4CCNCC4)csc3n2)cc(OC)c1OC,0.569
16,CC[C@@](C)(Nc1ccnc(-c2c[nH]c3ncccc23)n1)C(=O)NCC(F)(F)F [Decernotinib (VX-509)],0.506

row,SMILES,PARP1 L713F-nLuc/akaLuc ratio
1,O=C1COc2c(CCNCCN(C(=O)CCNCCc3ccc(Cl)c(Cl)c3)C3CCCCC3)ccc(O)c2N1 [AZ505 (ditrifluoroacetate)],0.634
2,CC(C)c1c(-c2ccccc2)nc2c(C#N)c[nH]n2c1=O,0.786
3,N#Cc1cc2cc(CN3CCC(Nc4ncnc5sc(CC(F)(F)F)cc45)CC3)c(O)cc2n1Cc1cn[nH]c1,0.315 (active)
4,C[C@@H](NC(=O)c1ncnc(N)c1Cl)c1ncc(C(=O)Nc2cc(C(F)(F)F)c(Cl)cn2)s1,0.886
5,CN1CCN(c2ccc(Nc3ncc4cc(C#N)c(=O)n(C5CCCC5)c4n3)cc2)CC1,0.701
6,Cc1cc(C)c(CN2CCc3c(Cl)cc(-c4c(C)noc4C)c(Cl)c3C2=O)c(=O)[nH]1,0.881
7,Cc1cc(CN2CCN(c3c(Br)cnc4nc(-c5ccc(N6CCN(C)CC6)cc5)[nH]c34)CC2)no1,1.37
8,C=C1CCC[C@]2(C)C=C3OC(=O)C(C)=C3C[C@@H]12 [Atractylenolide I],0.934
9,COc1cc2c(NC3CCN(C4CCCCC4)CC3)nc(N3CCCN(C(C)C)CC3)nc2cc1OCCCN1CCCCC1,0.886
10,O=c1c(-n2ccnn2)c[nH]n1-c1cc(N2CCOCC2)ncn1 [Molidustat],0.788
11,C[C@H](Nc1cc(-c2cnn(C)c2)cc(Nc2cnccn2)n1)c1ccc(F)cc1 [Ilginatinib hydrochloride],0.281 (active)
12,Cc1nc(Nc2cnn(C3CCNCC3)c2)nc2c1N(C)C(=O)c1cc3ccccc3cc1N2C,0.761
13,CCN(CC)CCCC[C@H](NC(=O)[C@H](CC(C)C)NC(=O)[C@H](C)NC(=O)[C@H](Cc1ccccc1)NC(=O)c1ccc(C(C)(C)C)cc1)C(=O)N[C@@H](CO)C(=O)OC,1.47
14,CC(C)NC[C@@H](C(=O)N1CCN(c2ncnc3c2[C@H](C)C[C@H]3O)CC1)c1ccc(Cl)cc1 [Ipatasertib (GDC-0068)],0.669
15,Cn1ncc(Cl)c1-c1cc(C(=O)N[C@H](CN)Cc2ccc(F)c(F)c2)oc1Cl,0.603
